Test results from PubChem BioAssay.
Activity calls are given as the source filed them. Unless noted, no rule for the calls is given here.

Assays:
[1] = system: XIP peptide (Xip251-270) binding; experiment: XIP fragment 251-270 binding compounds – biochemical, small-molecule microarray, fluorescence 635/667 nm, 0.1 µg/mL protein, primary screen (AID 1182); conditions: fluorescent protein binding, 635 nm, higher = more signal, called active from +8 up or from −8 down
[2] = system: XIP peptide (Xip251-270); experiment: compounds binding XIP fragment 251-270 – biochemical, small-molecule microarray, fluorescence 635/667 nm, 0.5 µg/mL protein, primary screen (AID 1183); conditions: fluorescence 635 nm, higher = more signal
[3] = blood-stage malaria parasite viability loss – strain 3D7, DAPI fluorescence, 100 nL, primary screen (AID 1184);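 also: parasites grown inside human red blood cells in medium with human serum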; conditions: P. falciparum 3D7 growth, 3 d, higher = more signal
[4] = target: Homeobox protein Hox-A13 (Mus musculus) (UniProt Q62424); experiment: disruptors of Hoxa13 oligonucleotide interaction – biochemical, fluorescence polarization, labeled oligonucleotide, primary screen (AID 1185); conditions: Hoxa13:DNA binding, 15 min, higher = more signal, called active from +8 up or from −8 down
Sequence of Homeobox protein Hox-A13 (Mus musculus) (Q62424 whole entry, looked up): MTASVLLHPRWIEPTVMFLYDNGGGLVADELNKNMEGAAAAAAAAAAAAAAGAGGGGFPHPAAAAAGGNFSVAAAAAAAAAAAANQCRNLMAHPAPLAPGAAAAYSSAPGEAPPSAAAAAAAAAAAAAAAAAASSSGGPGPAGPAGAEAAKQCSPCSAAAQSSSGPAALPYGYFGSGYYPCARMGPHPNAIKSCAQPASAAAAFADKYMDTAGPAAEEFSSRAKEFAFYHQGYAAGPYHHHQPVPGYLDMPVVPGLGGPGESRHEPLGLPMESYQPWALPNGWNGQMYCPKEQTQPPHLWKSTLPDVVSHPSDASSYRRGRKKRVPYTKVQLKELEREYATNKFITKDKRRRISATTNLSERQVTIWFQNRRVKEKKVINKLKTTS

[5] = blockers of DNA damage checkpoint Chk1 activation – imaging, HeLa, hydroxyurea, phospho-Chk1 antibody, percent positive cells, primary screen (AID 1186); conditions: hydroxyurea-induced phospho-Chk1 immunofluorescence imaging, higher = more signal
[6] = blockers of DNA damage checkpoint Chk1 activation – imaging, HeLa, hydroxyurea, phospho-Chk1 nuclear intensity, primary screen (AID 1187); conditions: hydroxyurea-induced phospho-Chk1 immunofluorescence imaging, higher = more signal

Compound | composite z-score [1] | composite z-score [2] | z-score [3] | z-score [4] | z-score [5] | z-score [6]
CC(C)C(=C=CC[C@@H](O)c1ccccc1OCCO)C[C@@H](O)c1cc(Cl)cc(Cl)c1O | 1.25 (inactive) | 0.748 | -1.39 | -3.09 (inactive) | -0.059 (inactive) | 0.189 (inactive)
COC(=O)[C@@]1(Cc2ccc(F)cc2)[C@H]2c3cc(C(=O)N(C)C)n(CCO)c3C[C@H]2CN1C(=O)c1ccccc1 | 1.79 (inactive) | 0.39 | 0.196 | -4.71 (inactive) | -0.0514 (inactive) | 0.138 (inactive)
C/C=C/CN(C(=O)C#Cc1ccccc1)[C@H](CO[Si](C)(C)C(C)(C)C)c1ccccc1 | -0.617 (inactive) | -0.109 | -2.04 | 1.99 (inactive) | -0.288 (inactive) | -0.0994 (inactive)
C=CCC(OC(C)=O)[C@@H]1[C@@H](N(Cc2ccc(-c3ccccc3)cc2)C(=O)c2ccc(C)cc2)c2cc(OCCCO)ccc2N1C(=O)c1ccc2ccccc2c1 (some centres not stated) | -0.654 (inactive) | -0.354 | -1.26 | -0.819 (inactive) | -0.363 (inactive) | -0.221 (inactive)
CCCCN1CC=CC23O[C@@H]4C=CCOC(=O)[C@@H]4[C@H]2C(=O)N(CCO)[C@@H]3C1=O (some centres not stated) | 0.64 (inactive) | -0.964 | 1.12 | -3.84 (inactive) | -0.338 (inactive) | -0.424 (inactive)
C[N+](C)(C)CCCCCCNC(=O)[C@H]1C[C@H]2C(=O)NCC(=O)N2[C@H]1c1cccc(OCCO)c1 | 1.32 (inactive) | 0.695 | 0.138 | -3.97 (inactive) | 0.145 (inactive) | 0.136 (inactive)
CCN(CC)c1ccc(N2CC=CC34O[C@@H]5C=CCOC(=O)[C@@H]5[C@H]3C(=O)N(CCCO)[C@@H]4C2=O)cc1 (some centres not stated) | 0.309 (inactive) | 0.306 | -1.55 | -4.02 (inactive) | -0.232 (inactive) | -0.569 (inactive)
C[N+](C)(C)CCCCCCNC(=O)[C@@H]1C[C@@H]2C(=O)N[C@@H](Cc3ccccc3)C(=O)N2[C@@H]1c1ccc(O)cc1 | 1.13 (inactive) | 0.841 | -0.324 | -2.44 (inactive) | 0.459 (inactive) | 0.496 (inactive)
CCC[C@@H]1C=C(C(=O)OCC)[C@H](c2ccccc2)N1S(=O)(=O)c1ccc(C)cc1 | 0.406 (inactive) | 0.681 | -2.11 | -0.624 (inactive) | 0.144 (inactive) | 0.0243 (inactive)
O=c1cccc(-c2ccccc2C(F)(F)F)o1 | -0.808 (inactive) | -0.597 | 1.58 | -1.43 (inactive) | -0.968 (inactive) | -1.66 (inactive)
COC(=O)[C@@]1(Cc2ccc(F)cc2)[C@H]2c3cc(C(=O)N(C)C)n(CCN4CCOCC4)c3C[C@H]2CN1C(=O)c1ccccc1 | 0.673 (inactive) | 0.811 | -1.45 | -6.83 (inactive) | -0.366 (inactive) | -0.245 (inactive)
O=C1OCCC=C[C@H]2OC34C=CCN(CCN5CCOCC5)C(=O)[C@H]3N(CCCO)C(=O)[C@@H]4C12 (some centres not stated) | 0.186 (inactive) | 0.0388 | -1.72 | -3.86 (inactive) | -0.46 (inactive) | -0.374 (inactive)
C=C(COC)/C(=C/C[C@@H](OC(C)=O)c1ccccc1OCCO)c1cc(C(=O)OC)ccc1OC | -0.0801 (inactive) | 0.587 | -2.76 | -4.47 (inactive) | -0.503 (inactive) | 0.169 (inactive)
C=CC[C@]1(C(=O)N(C)C)COC(c2ccc(OCCCO)cc2)=N1 | 0.113 (inactive) | 0.907 | -1.7 | -2.35 (inactive) | -0.491 (inactive) | -0.146 (inactive)
CCCCCCc1nc(-c2ccc(OC)nc2)cc2c1[Si](C(C)C)(C(C)C)OC2 | -0.0275 (inactive) | -0.019 | -1.99 | -3.55 (inactive) | -0.0362 (inactive) | 0.237 (inactive)
O=C1NC(=O)C2C1C=CC(C(O)c1cccc(O)c1)N2Nc1ccc(Cl)cc1Cl (configuration not stated) | -0.186 (inactive) | 0.199 | -0.0722 | -5.1 (inactive) | 0.684 (inactive) | 0.194 (inactive)
COCCOC(=O)N1C(=O)[C@@]2(c3cc(C#CCC(C(=O)OC)C(=O)OC)ccc31)[C@H](c1ccc(OCCO)cc1)N1[C@H](c3ccccc3)[C@H](c3ccccc3)OC(=O)[C@H]1[C@@H]2C(=O)N1CCCCCCC1 | 0.836 (inactive) | 0.523 | -2.09 | -15.5 (active) | -0.181 (inactive) | 0.106 (inactive)
CC=CC(O)C1C=CC2C(=O)N(C)C(=O)C2N1NC(=O)OC(C)(C)C (configuration not stated) | -0.3 (inactive) | 0.335 | 0.675 | -1.46 (inactive) | 0.698 (inactive) | -0.0345 (inactive)
C[C@]1(C(=O)NCC(F)(F)F)c2ccccc2C(=O)N(Cc2ccc(OC(F)(F)F)cc2)[C@H]1c1ccc(CO)cc1 | 0.102 (inactive) | 0.564 | -0.231 | -3.96 (inactive) | 0.01 (inactive) | -0.125 (inactive)
CCCCC(O)C1C=CC2C(=O)N(C)C(=O)C2N1Nc1ccccc1 (configuration not stated) | -0.141 (inactive) | 0.0092 | -0.286 | -4.23 (inactive) | 0.342 (inactive) | -0.0493 (inactive)
C#CCN=C(N)N | 0.189 (inactive) | 0.391 | -0.624 | -0.327 (inactive) | -0.351 (inactive) | -0.447 (inactive)
[N-]=[N+]=NCc1ccccc1C[C@@]1(C(=O)O)N=C(c2ccc(OCCCO)cc2)O[C@@H]1c1ccccc1CN=[N+]=[N-] | 0.673 (inactive) | 0.512 | 0.107 | -5.11 (inactive) | -0.199 (inactive) | -0.026 (inactive)
COc1ccc(CC[C@H](O)c2cccc(OCC(=O)OC(C)(C)C)c2)cc1 | 0.809 (inactive) | 0.662 | -1.03 | -5.52 (inactive) | -0.0884 (inactive) | 0.27 (inactive)
COCCCNC(=O)[C@@H]1c2ccccc2C(=O)N(Cc2cc(C(F)(F)F)cc(C(F)(F)F)c2)[C@H]1c1ccc(CO)cc1 | -0.313 (inactive) | -0.903 | -1.14 | -3.22 (inactive) | -0.334 (inactive) | -0.768 (inactive)
CC1CC/C=C\[C@H]2OC34C=CCN(c5ccc(Cl)cc5)C(=O)[C@H]3N(CCCO)C(=O)[C@]4(C)C2C(=O)O1 (some centres not stated) | 0.412 (inactive) | 0.861 | 0.4 | -4.75 (inactive) | -0.226 (inactive) | 0.117 (inactive)
[N-]=[N+]=NCc1ccccc1C[C@]1(C(=O)O)COC(c2ccc(OCCCO)cc2)=N1 | -0.4 (inactive) | 0.264 | 1.24 | -3.85 (inactive) | 0.0203 (inactive) | -0.313 (inactive)
COc1cc(OC)c(C(O)C2C=CC3C(=O)N(c4ccccc4)C(=O)C3N2Nc2ccccc2F)cc1Br (configuration not stated) | 0.166 (inactive) | 0.758 | 1.74 | -1.47 (inactive) | 0.195 (inactive) | -0.0782 (inactive)
